Only some compounds are listed: those with a hit (about 3.1% of all), similar ones and a draw of the others.
Tau fibril FP: blocks human tau fibril formation measured by polarization. P10636. 0.39% of 280,000 active. Potency, µM (top dose mostly 57.7 µM), for inactives: top-dose activity, negative = inhibition, usual class: inhibitors. K18 P301L tau heparin fibrillization, Alexa594 FP, 6 h; also: nearly all actives have a fitted effect of over 55% in size
Target sequence (P10636 561-689 P618L limits assumed): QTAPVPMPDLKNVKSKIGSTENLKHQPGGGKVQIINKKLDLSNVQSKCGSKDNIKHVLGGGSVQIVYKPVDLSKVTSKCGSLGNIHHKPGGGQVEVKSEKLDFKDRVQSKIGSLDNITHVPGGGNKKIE
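K18 P301L tau (15 uM unlabeled/0.24 uM Alexa 594-labeled, final) + compound + heparin 20 uM final; 100 mM NaOAc pH 7; 6 hr 37 C; ThT 30 uM final added, 1 hr RT; FP ex 555/em 632 nm.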
TR SRC2 fluor cs: alters Texas Red total fluorescence, flagging assay interference. 0.29% of 280,000 active. Potency, µM (top dose mostly 106 µM), without a hit: at the highest dose fluorescence change, negative = quenching. TRb/SRC2 Texas Red total fluorescence interference; active = well fitted curve in either direction with a large enough effect; inconclusive = small, poorly fitted or top-dose-only effect
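Human TRβ ligand-binding domain (0.6 uM) and Texas Red SRC2 peptide (20 nM) in Tris buffer with 1 uM T3 and 5% DMSO were incubated with pinned compound for 5 hr at ambient temperature. Total fluorescence was computed as S + 2P (555/632 nm).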
TRb-SRC2 inh: TRbeta-SRC2 interaction inhibition; P10828; TRbeta-SRC2 peptide binding, fluorescence polarization; receptor liganded with 1 µM T3; Potency, µM (top dose mostly 106 µM), inactives show at the highest dose activity change, negative = inhibition, usual class: inhibitors; 0.065% of 280,000 active;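 also: plate controls were bound peptide for no effect and peptide without receptor for full effect; nearly all actives have a fitted effect of over 50% in size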
Target sequence (P10828 whole entry, looked up): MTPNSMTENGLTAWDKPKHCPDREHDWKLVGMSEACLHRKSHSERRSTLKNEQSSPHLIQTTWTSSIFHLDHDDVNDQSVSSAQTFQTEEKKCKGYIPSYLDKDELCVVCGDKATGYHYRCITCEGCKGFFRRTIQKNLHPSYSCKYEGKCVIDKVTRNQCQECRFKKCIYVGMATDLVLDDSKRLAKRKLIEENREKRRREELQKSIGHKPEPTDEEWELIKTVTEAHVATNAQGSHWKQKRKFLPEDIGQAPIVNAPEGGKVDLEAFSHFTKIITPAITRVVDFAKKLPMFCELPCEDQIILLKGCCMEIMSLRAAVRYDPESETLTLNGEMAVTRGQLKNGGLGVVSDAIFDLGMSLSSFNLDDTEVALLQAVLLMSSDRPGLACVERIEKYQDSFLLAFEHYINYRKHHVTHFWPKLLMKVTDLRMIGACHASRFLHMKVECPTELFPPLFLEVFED
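Fluorescence polarization of 20 nM Texas Red SRC2 peptide (20-aa NR interaction domain) bound to 0.6 uM human TRb ligand-binding domain, with 1 uM T3, after 5 hr at ambient temperature; inhibition seen as decreased polarization.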
Tau fluor counter: counter-screen for tau fibril formation inhibitors | AID 1463 | tau K18 P301L Alexa594 fluorescence, heparin fibrillization | Potency, µM (titrated, usually from 57.7 µM), inactives show at the top dose activity change, negative = decrease | 0.93% of 280,000 active; also: nearly all actives have a fitted effect of over 55% in size
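Human K18 P301L tau (15 uM unlabeled plus 0.24 uM Alexa 594-labeled, final) in 100 mM sodium acetate pH 7 was mixed with compound and 20 uM heparin and incubated 6 hr at 37 C.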
Tau ThT inhib: tau fibrillization inhibition (ThT binding); recombinant tau K18 P301L (four-repeat tau fragment), heparin-induced fibrillization, ThT fluorescence; Potency, µM (series often up to 57.4 µM), for inactives: at the top dose activity, negative = inhibition, actives largely listed as inhibitors; AID 1460; P10636; 2.1% of 270,000 active; also: nearly all actives have a fitted effect of over 55% in size
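K18 P301L tau (15 uM + 0.24 uM Alexa 594-tagged), heparin 20 uM, NaOAc pH 7, 6 h 37 C; ThT 30 uM, 1 h RT, ex 450/em 510 nm.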
Numbers without * were called inactive; ? = inconclusive; · = no result given; ! = not active in a repeat; [ ] = another dose, or the depositor's remark. Unless noted, calls follow the shape of the dose curve; as a rule, active = well fitted curve in the direction sought with a large enough effect; inconclusive = small, poorly fitted or top-dose-only effect, or another doubt; inactive = no such curve, though single readings can be large; an effect the other way counts as inactive or inconclusive. Unless noted, % is scaled to controls: 0 for no effect and ±100 for the full control effect; potency is read from the fitted curve at half-maximal effect.

SMILES	Tau fibril FP	TR SRC2 fluor cs	TRb-SRC2 inh	Tau fluor counter	Tau ThT inhib
CC1=C(O)C(=O)[C@H]2O[C@@H]2C1=O	4µM*	-4%	-2%	?	2µM*
O=c1[nH]c(=S)n(C2CC2)c(O)c1/C=N/Nc1ccccc1	?	10%	7%	-29%	11µM*
O=C=Nc1ccc(Cl)cc1	·	-6%[201 µM]	-2%[201 µM]	·	·
CCc1ccc(N2NC(=O)/C(=C/C=C/c3ccco3)C2=O)cc1	?	1%	10%	10µM*[quencher]	8.9µM*
CCN(CCCl)Cc1ccccc1Br	8%	-4%	-4%	0%	-17%
CC[C@@]1(O)CC(O)c2c(cc3c(c2O)C(=O)c2c(O)ccc(O)c2C3=O)C1C(=O)OC (some centres undefined)	-14%	?	-10%	-27%	7.9µM*
O=C1NC(=O)N(c2ccccc2)C(=O)/C1=C\C=C\c1ccccc1	?	-4%	4%	-22%	11µM*
CCN(CC)C(=O)SCc1ccc(Cl)cc1	·	-2%[201 µM]	3%[201 µM]	·	·
CN(C)C1C(=O)C(C(N)=O)=C(O)[C@@]2(O)C(=O)C3=C(O)c4c(O)cccc4[C@@](C)(O)C3[C@H](O)C12 (some centres undefined)	?	?	-5%	?	7.1µM*
N/C(=N\N=C/c1ccc(-c2ccc(O)c(C(=O)O)c2)o1)N[N+](=O)[O-]	-4%	?	1%	?	4.5µM*
CCCSC(=O)N(CCC)CCC	·	5%[201 µM]	4%[201 µM]	·	·
CCS(=O)(=O)c1cccnc1S(=O)(=O)NC(=O)Nc1nc(OC)cc(OC)n1	·	-4%[201 µM]	0%[201 µM]	·	·
CCOP(=S)(OCC)SC(CCl)N1C(=O)c2ccccc2C1=O (centres undefined)	·	-3%[201 µM]	-4%[201 µM]	·	·
CS/C(C)=N/OC(=O)N(C)SN(C)C(=O)O/N=C(\C)SC	·	5%[201 µM]	0%[201 µM]	·	·
COC[C@H]1OC(=O)c2coc3c2[C@@]1(C)C1=C(C3=O)[C@H]2CCC(=O)[C@@]2(C)C[C@H]1OC(C)=O	28µM*	24%	-23%	?	14µM*
CCCCCOc1ccc(C)cc1CN(CCCl)CCCl	1%	-1%	32µM*	-11%	?
CCCCC(O)(Cn1cncn1)c1ccc(Cl)cc1Cl (centres undefined)	·	-1%[201 µM]	0%[201 µM]	·	·
CC(C)[C@@]1(NC(=O)[C@H]2CC3c4cccc5[nH]cc(c45)C[C@H]3N(C)C2)O[C@@]2(O)C3CCCN3C(=O)[C@@H](Cc3ccccc3)N2C1=O (some centres undefined)	?	-3%	10%	2.5µM*[quencher]	?
COc1ccc2c(c1)/C(=C/c1cnc[nH]1)C(=O)N2	8%	-8%	-4%	-18%	14µM*
CC/C(=N\Nc1cccc2ccccc12)c1c(O)[nH]c(=O)[nH]c1=O	?	-2%	1%	?	28µM*
CC(C)=CC1[C@H](C(=O)OCc2cccc(Oc3ccccc3)c2)C1(C)C (some centres undefined)	·	2%[201 µM]	8%[201 µM]	·	·
Cc1cc(C=C2C(=O)N(C)C(=S)N(C)C2=O)c(C)n1C1CCCC1	?	5%	0%	?	25µM*
CC(C)[C@]1(NC(=O)[C@@H]2C=C3c4cccc5[nH]cc(c45)C[C@H]3N(C)C2)O[C@@]2(O)C3CCCN3C(=O)[C@H](Cc3ccccc3)N2C1=O (some centres undefined)	-12%	13%	-1%	-29%	?
O=c1[nH]c(=S)n(-c2ccc(Br)cc2)c(O)c1C=Nc1ccc(N2CCOCC2)cc1	3%	3%	-9%	-22%	25µM*
CC1(C(=O)Nc2ccc(O)c(Cl)c2Cl)CCCCC1	·	-3%[201 µM]	-2%[201 µM]	·	·
SMILES	Tau fibril FP	TR SRC2 fluor cs	TRb-SRC2 inh	Tau fluor counter	Tau ThT inhib
Oc1cccc2nc3ccccc3nc12	-11%	-6%	-12%	-21%	16µM*
COP(=S)(OC)SCN1C(=O)c2ccccc2C1=O	?	-3%	3%	-19%	35µM*
NS(=O)(=O)C(F)(F)C(F)(F)C(F)(F)C(F)(F)C(F)(F)C(F)(F)C(F)(F)C(F)(F)F	·	3%[201 µM]	5%[201 µM]	·	·
CNC(=O)N(C)c1nc2ccccc2s1	·	0%[201 µM]	0%[201 µM]	·	·
COC1=CC23CCCN2CCc2cc4c(cc2C3C1O)OCO4 (centres undefined)	?	-2%	2%	?	35µM*
ClC1=C(Cl)C(Cl)(C2(Cl)C(Cl)=C(Cl)C(Cl)=C2Cl)C(Cl)=C1Cl	·	32µM*[quencher]	?	·	·
COc1ccc2c(c1)NP(=S)(Oc1ccccc1)N2 (centres undefined)	?	-4%	5%	?	8.9µM*
CCC(C)n1c(O)c(/C=N/Nc2ccccc2)c(=O)[nH]c1=S (centres undefined)	-8%	0%	-2%	?	18µM*
O=[N+]([O-])c1ccc(Sc2nc3ccccc3o2)c([N+](=O)[O-])c1	?	-6%	-5%	8.9µM*[quencher]	14µM*
CC(C1CC1)C(O)(Cn1cncn1)c1ccc(Cl)cc1 (centres undefined)	·	1%[201 µM]	0%[201 µM]	·	·
CS(=O)(=O)NC(=O)c1cc(Oc2ccc(C(F)(F)F)cc2Cl)ccc1[N+](=O)[O-]	·	-1%[201 µM]	4%[201 µM]	·	·
Nc1ccccc1C(=O)OCC(=O)N1CCc2ccccc21	9%	-3%	0%	-14%	?
Cc1ccc(N2C(=O)NC(=O)/C(=C/c3ccoc3)C2=O)cc1	-12%	25%	3%	-14%	·
O=C1Nc2ccccc2/C1=C/c1cnc[nH]1	6%	-3%	-4%	0%	?
O=C(OCC(=O)c1ccc([N+](=O)[O-])cc1)/C(=C/c1ccc(Cl)cc1)NC(=O)c1ccccc1	?	-3%	1%	-14%	28µM*
Cc1cc(C)cc(N2C(=O)NC(=O)/C(=C\C=C\c3ccco3)C2=O)c1	?	20%	10%	-18%	13µM*
CCN1C(=O)C(=Cc2cc(C)n(C3CC3)c2C)C(=O)N(CC)C1=S	-4%	-2%	-6%	-5%	?
CNC(=O)/C=C(\C)OP(=O)(OC)OC	·	1%[201 µM]	-4%[201 µM]	·	·
Brc1ccc(Oc2ccccc2)cc1	·	0%[201 µM]	-3%[201 µM]	·	·
Cc1ccc(N2C(=O)NC(=O)/C(=C/C=C/c3ccco3)C2=O)cc1	?	22%	23%	-12%	14µM*
CCCCN1C(=O)/C(=C\c2ccco2)C(=O)N(CCc2ccccc2)C1=O	1%	28µM*[fluorescent]	?	-9%	?
c1ccc2cc(CC3=NCCN3)ccc2c1	-3%	1%	10%	-12%	-4%
Clc1ccc(C(Cl)(Cl)Cl)cc1	·	-5%[201 µM]	2%[201 µM]	·	·
CC(C)(C)[C@@H](O)/C(=C\c1ccc(Cl)cc1Cl)n1cncn1	·	-1%[201 µM]	-2%[201 µM]	·	·
COc1ccc(Nc2cc(C)c3cc(NC(=O)c4ccccc4Cl)ccc3n2)cc1	?	-22%	9%	8.9µM*[quencher]	4µM*
C=C1C(=O)O[C@@H]2C[C@@H](C)[C@H]3C=CC(=O)[C@]3(O)C[C@@H]12	?	1%	-4%	-4%	16µM*
O=C1NC(=O)N(Cc2ccc(F)cc2)C(=O)/C1=C\C=C\c1ccco1	·	7%	6%	·	·
